Measurements as given in article PMC9911399, “Two distinct binding modes provide the RNA-binding protein RbFox with extraordinary sequence specificity”.
Residue numbers refer to the chain shown, from its start. The full ranking holds about 16,000 sequences; the median of “ka relative to ugcaugu” is about 0.0091, and the highest 2% start at about 0.032. For the sample, the highest values were picked, then their nearest neighbours and some sequences at random.

T1: RBFOX1 RRM (Homo sapiens, UniProt Q9NWB1 109-208)
T1 sequence: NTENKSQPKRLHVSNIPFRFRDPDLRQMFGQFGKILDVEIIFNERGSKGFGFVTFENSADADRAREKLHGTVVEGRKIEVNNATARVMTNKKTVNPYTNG

B1: GUAGAGU (DNA:RNA)
RNA: GGGAGACCGGAAUUCAGAUUGUCCGUAGAGUUUAAAUCCCGUCGUAGCCACCA
DNA 1: CAATCTGAATTCCGGTCTCCC
DNA 2: TGGTGGCTACGACGGGATT
B2: GCCUGAC (DNA:RNA)
RNA: B1 RNA with U26C, A27C, G28U, A29G, G30A, U31C
DNA 1: CAATCTGAATTCCGGTCTCCC
DNA 2: TGGTGGCTACGACGGGATT
B3: UGACUGG (DNA:RNA)
RNA: B1 RNA with G25U, U26G, G28C, A29U, U31G
DNA 1: CAATCTGAATTCCGGTCTCCC
DNA 2: TGGTGGCTACGACGGGATT
B4: UCCUGAC (DNA:RNA)
RNA: GGGAGACCGGAAUUCAGAUUGUCCUCCUGACUUAAAUCCCGUCGUAGCCACCA
DNA 1: CAATCTGAATTCCGGTCTCCC
DNA 2: TGGTGGCTACGACGGGATT
B5: UGACUUG (DNA:RNA)
RNA: B1 RNA with G25U, U26G, G28C, A29U, G30U, U31G
DNA 1: CAATCTGAATTCCGGTCTCCC
DNA 2: TGGTGGCTACGACGGGATT
B6: UGACUGU (DNA:RNA)
RNA: B1 RNA with G25U, U26G, G28C, A29U
DNA 1: CAATCTGAATTCCGGTCTCCC
DNA 2: TGGTGGCTACGACGGGATT
B7: GCCAGAC (DNA:RNA)
RNA: B4 RNA with U25G, U28A
DNA 1: CAATCTGAATTCCGGTCTCCC
DNA 2: TGGTGGCTACGACGGGATT
B8: UGACUGC (DNA:RNA)
RNA: B1 RNA with G25U, U26G, G28C, A29U, U31C
DNA 1: CAATCTGAATTCCGGTCTCCC
DNA 2: TGGTGGCTACGACGGGATT
B9: UGCUGAC (DNA:RNA)
RNA: B4 RNA with C26G
DNA 1: CAATCTGAATTCCGGTCTCCC
DNA 2: TGGTGGCTACGACGGGATT
B10: UGACCGU (DNA:RNA)
RNA: B1 RNA with G25U, U26G, G28C, A29C
DNA 1: CAATCTGAATTCCGGTCTCCC
DNA 2: TGGTGGCTACGACGGGATT
B11: UGACUGA (DNA:RNA)
RNA: B1 RNA with G25U, U26G, G28C, A29U, U31A
DNA 1: CAATCTGAATTCCGGTCTCCC
DNA 2: TGGTGGCTACGACGGGATT
B12: GCCUGAA (DNA:RNA)
RNA: B4 RNA with U25G, C31A
DNA 1: CAATCTGAATTCCGGTCTCCC
DNA 2: TGGTGGCTACGACGGGATT
B13: CUGACUG (DNA:RNA)
RNA: B1 RNA with G25C, A27G, G28A, A29C, G30U, U31G
DNA 1: CAATCTGAATTCCGGTCTCCC
DNA 2: TGGTGGCTACGACGGGATT
B14: CGAGAAA (DNA:RNA)
RNA: B1 RNA with G25C, U26G, G30A, U31A
DNA 1: CAATCTGAATTCCGGTCTCCC
DNA 2: TGGTGGCTACGACGGGATT
B15: GAUAUCG (DNA:RNA)
RNA: B1 RNA with U26A, A27U, G28A, A29U, G30C, U31G
DNA 1: CAATCTGAATTCCGGTCTCCC
DNA 2: TGGTGGCTACGACGGGATT
B16: GGCGCCU (DNA:RNA)
RNA: B1 RNA with U26G, A27C, A29C, G30C
DNA 1: CAATCTGAATTCCGGTCTCCC
DNA 2: TGGTGGCTACGACGGGATT
B17: UGCCCAG (DNA:RNA)
RNA: B4 RNA with C26G, U28C, G29C, C31G
DNA 1: CAATCTGAATTCCGGTCTCCC
DNA 2: TGGTGGCTACGACGGGATT
B18: UGCGAGG (DNA:RNA)
RNA: B1 RNA with G25U, U26G, A27C, U31G
DNA 1: CAATCTGAATTCCGGTCTCCC
DNA 2: TGGTGGCTACGACGGGATT
B19: GUAGCGU (DNA:RNA)
RNA: B1 RNA with A29C
DNA 1: CAATCTGAATTCCGGTCTCCC
DNA 2: TGGTGGCTACGACGGGATT
B20: UUUAAGG (DNA:RNA)
RNA: B1 RNA with G25U, A27U, G28A, U31G
DNA 1: CAATCTGAATTCCGGTCTCCC
DNA 2: TGGTGGCTACGACGGGATT
B21: GUCUUAG (DNA:RNA)
RNA: B4 RNA with U25G, C26U, G29U, C31G
DNA 1: CAATCTGAATTCCGGTCTCCC
DNA 2: TGGTGGCTACGACGGGATT
B22: AGAUGCA (DNA:RNA)
RNA: B4 RNA with U25A, C26G, C27A, A30C, C31A
DNA 1: CAATCTGAATTCCGGTCTCCC
DNA 2: TGGTGGCTACGACGGGATT
B23: UGAUUCA (DNA:RNA)
RNA: B4 RNA with C26G, C27A, G29U, A30C, C31A
DNA 1: CAATCTGAATTCCGGTCTCCC
DNA 2: TGGTGGCTACGACGGGATT
B24: UUCAUGC (DNA:RNA)
RNA: B4 RNA with C26U, U28A, G29U, A30G
DNA 1: CAATCTGAATTCCGGTCTCCC
DNA 2: TGGTGGCTACGACGGGATT
B25: UGCAUGG (DNA:RNA)
RNA: B4 RNA with C26G, U28A, G29U, A30G, C31G
DNA 1: CAATCTGAATTCCGGTCTCCC
DNA 2: TGGTGGCTACGACGGGATT
B26: UGCAUAA (DNA:RNA)
RNA: B4 RNA with C26G, U28A, G29U, C31A
DNA 1: CAATCTGAATTCCGGTCTCCC
DNA 2: TGGTGGCTACGACGGGATT
B27: UUCAUGG (DNA:RNA)
RNA: B1 RNA with G25U, A27C, G28A, A29U, U31G
DNA 1: CAATCTGAATTCCGGTCTCCC
DNA 2: TGGTGGCTACGACGGGATT
B28: UGCAGAA (DNA:RNA)
RNA: B4 RNA with C26G, U28A, C31A
DNA 1: CAATCTGAATTCCGGTCTCCC
DNA 2: TGGTGGCTACGACGGGATT
B29: UGCAUGC (DNA:RNA)
RNA: B4 RNA with C26G, U28A, G29U, A30G
DNA 1: CAATCTGAATTCCGGTCTCCC
DNA 2: TGGTGGCTACGACGGGATT
B30: UGCGUGG (DNA:RNA)
RNA: B1 RNA with G25U, U26G, A27C, A29U, U31G
DNA 1: CAATCTGAATTCCGGTCTCCC
DNA 2: TGGTGGCTACGACGGGATT
B31: GUCCUGC (DNA:RNA)
RNA: B1 RNA with A27C, G28C, A29U, U31C
DNA 1: CAATCTGAATTCCGGTCTCCC
DNA 2: TGGTGGCTACGACGGGATT
B32: UGAUGCA (DNA:RNA)
RNA: B4 RNA with C26G, C27A, A30C, C31A
DNA 1: CAATCTGAATTCCGGTCTCCC
DNA 2: TGGTGGCTACGACGGGATT
B33: UGCAUGA (DNA:RNA)
RNA: B4 RNA with C26G, U28A, G29U, A30G, C31A
DNA 1: CAATCTGAATTCCGGTCTCCC
DNA 2: TGGTGGCTACGACGGGATT

The binders below were run against T1, RBFOX1 RRM (assay: EMSA; HiTS-Eq, 1 nM pool, 10 min; buffer printed only for the single-RNA assays: 10 mM Tris pH 7.5, 150 mM NaCl, 3.4 mM EDTA, 0.001% NP-40, 30 C). Details: tags: His6 N-terminal (pET28a); label: 5' 32P.
Outline: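 A pool of RNA with 7 randomized nucleotides, 5′-radiolabelled and with DNA-annealed flanks, was equilibrated at 1 nM for 10 min in 50 µL with purified RbFox RRM, wild type or mutant, across increasing protein concentrations. Free RNA was separated by 8% native PAGE, excised, reverse-transcribed, barcoded by PCR and sequenced. Relative association constants were obtained from read-count changes of each RNA species versus the control reaction and normalised to the cognate motif.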
For B1, the binding signal was 0.0112 KA relative to UGCAUGU.
With B2 the binding signal was 0.0331 KA relative to UGCAUGU.
With B3 the binding signal was 0.0284 KA relative to UGCAUGU.
For B4, the binding signal was 0.0129 KA relative to UGCAUGU.
With B5 the binding signal was 0.0454 KA relative to UGCAUGU.
With B6 the binding signal was 0.032 KA relative to UGCAUGU.
With B7 the binding signal was 0.0114 KA relative to UGCAUGU.
In the case of B8, the binding signal is reported as 0.039 KA relative to UGCAUGU.
For B9, the binding signal was 0.0249 KA relative to UGCAUGU.
For B10, the binding signal was 0.0185 KA relative to UGCAUGU.
B11 was tested, and the binding signal was 0.0256 KA relative to UGCAUGU.
B12 was tested, and the binding signal was 0.0276 KA relative to UGCAUGU.
B13 was tested, and the binding signal was 0.0302 KA relative to UGCAUGU.
B14 was tested, and the binding signal was 0.00724 KA relative to UGCAUGU.
B15 was tested, and the binding signal was 0.0155 KA relative to UGCAUGU.
With B16 the binding signal was 0.00816 KA relative to UGCAUGU.
With B17 the binding signal was 0.0164 KA relative to UGCAUGU.
In the case of B18, the binding signal is reported as 0.0231 KA relative to UGCAUGU.
With B19 the binding signal was 0.0174 KA relative to UGCAUGU.
In the case of B20, the binding signal is reported as 0.0043 KA relative to UGCAUGU.
In the case of B21, the binding signal is reported as 0.0121 KA relative to UGCAUGU.
With B22 the binding signal was 0.0164 KA relative to UGCAUGU.
For B23, the binding signal was 0.0154 KA relative to UGCAUGU.
In the case of B24, the binding signal is reported as 0.0106 KA relative to UGCAUGU.
In the case of B25, the binding signal is reported as 0.965 KA relative to UGCAUGU.
In the case of B26, the binding signal is reported as 0.00891 KA relative to UGCAUGU.
For B27, the binding signal was 0.00704 KA relative to UGCAUGU.
B28 was tested, and the binding signal was 0.0113 KA relative to UGCAUGU.
B29 was tested, and the binding signal was 1.02 KA relative to UGCAUGU.
In the case of B30, the binding signal is reported as 0.0211 KA relative to UGCAUGU.
B31 was tested, and the binding signal was 0.0203 KA relative to UGCAUGU.
With B32 the binding signal was 0.0332 KA relative to UGCAUGU.
B33 was tested, and the binding signal was 0.913 KA relative to UGCAUGU.
